# Experimental data reported in the supplement of paper PMC8728848.
# This is one part of a sample in which the strongest signals are shown more often than they occur.
# What was measured:
# Assay in all cases: glycan array binding signal (z-score within array); higher = stronger binding
# Conditions in all cases: glycan notation: IUPAC condensed, linker removed
# [1] = target: Fuc(a1-2)Gal
# Outline: (§1)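 Glycan array data came from 3228 arrays in the Consortium for Functional Glycomics database, and only arrays with an available protein sequence were kept. Glycan names were put into IUPAC-condensed notation, and columns mapping to the same glycan were averaged. The binding signal is a within-array Z-score, averaged across arrays of one protein sequence run at different concentrations or buffers and across linkers. A negative Z-score can be read as non-binding.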
# [2] = target: Fuc(a1-2)Gal(b1-3)GlcNAc(b1-2)Man(a1-3)[Fuc(a1-2)Gal(b1-3)GlcNAc(b1-2)Man(a1-6)]Man(b1-4)GlcNAc(b1-4)GlcNAc
# Outline: as §1
# [3] = target: Fuc(a1-2)Gal(b1-3)GlcNAc(b1-3)[Gal(b1-4)GlcNAc(b1-6)]Gal(b1-4)Glc
# Outline: as §1
# [4] = target: Fuc(a1-2)Gal(b1-3)[Fuc(a1-4)]GlcNAc(b1-2)Man(a1-3)[Fuc(a1-2)Gal(b1-3)[Fuc(a1-4)]GlcNAc(b1-2)Man(a1-6)]Man(b1-4)GlcNAc(b1-4)[Fuc(a1-6)]GlcNAc(b1-4)[Fuc(a1-6)]GlcNAc
# Outline: as §1
# [5] = target: Fuc(a1-2)Gal(b1-4)GlcNAc(b1-2)[Fuc(a1-2)Gal(b1-4)GlcNAc(b1-4)]Man(a1-3)[Fuc(a1-2)Gal(b1-4)GlcNAc(b1-2)Man(a1-6)]Man(b1-4)GlcNAc(b1-4)GlcNAc
# Outline: as §1
# [6] = target: Fuc(a1-2)Gal(b1-4)GlcNAc(b1-6)GalNAc
# Outline: as §1
# [7] = target: Fuc(a1-2)Gal(b1-4)[Fuc(a1-3)]GlcNAc(b1-2)Man(a1-3)[Fuc(a1-2)Gal(b1-4)[Fuc(a1-3)]GlcNAc(b1-2)Man(a1-6)]Man(b1-4)GlcNAc(b1-4)[Fuc(a1-6)]GlcNAc
# Outline: as §1
# [8] = target: Fuc(a1-2)Gal6S(b1-4)Glc
# Outline: as §1
# [9] = target: Fuc(a1-2)[Gal(a1-3)]Gal(b1-3)GlcNAc(b1-6)GalNAc
# Outline: as §1
# [10] = target: Fuc(a1-2)[Gal(a1-3)]Gal(b1-4)GlcNAc(b1-3)GalNAc
# Outline: as §1
# [11] = target: Fuc(a1-2)[Gal(a1-3)]Gal(b1-4)[Fuc(a1-3)]GlcNAc(b1-3)GalNAc
# Outline: as §1
# [12] = target: Fuc(a1-2)[GalNAc(a1-3)]Gal
# Outline: as §1
# [13] = target: Fuc(a1-2)[GalNAc(a1-3)]Gal(b1-3)GlcNAc
# Outline: as §1
# [14] = target: Fuc(a1-2)[GalNAc(a1-3)]Gal(b1-4)GlcNAc
# Outline: as §1
# [15] = target: Fuc(a1-2)[GalNAc(a1-4)]Gal(b1-4)GlcNAc
# Outline: as §1
# [16] = target: Gal(a1-3)[Gal(a1-4)]Gal(b1-4)GlcNAc
# Outline: as §1
# [17] = target: Gal(a1-4)Gal(b1-4)GlcNAc(b1-3)Gal(b1-4)Glc
# Outline: as §1
# [18] = target: Gal(b1-3)Gal(b1-4)GlcNAc
# Outline: as §1
# [19] = target: Gal(b1-3)GalNAc(b1-4)Gal(b1-4)Glc
# Outline: as §1
# [20] = target: Gal(b1-3)GlcNAc(b1-2)Man(a1-3)[GlcNAc(b1-4)][Gal(b1-3)GlcNAc(b1-2)Man(a1-6)]Man(b1-4)GlcNAc(b1-4)GlcNAc
# Outline: as §1
# [21] = target: Gal(b1-3)GlcNAc(b1-2)[Gal(b1-3)GlcNAc(b1-6)]Man(a1-6)[Gal(b1-3)GlcNAc(b1-2)Man(a1-3)]Man(b1-4)GlcNAc(b1-4)GlcNAc
# Outline: as §1
# [22] = target: Gal(b1-3)GlcNAc(b1-3)Gal(b1-4)GlcNAc(b1-2)Man(a1-3)[Gal(b1-3)GlcNAc(b1-3)Gal(b1-4)GlcNAc(b1-2)Man(a1-6)]Man(b1-4)GlcNAc(b1-4)GlcNAc
# Outline: as §1
# [23] = target: Gal(b1-3)[Fuc(a1-4)]GlcNAc(b1-2)Man
# Outline: as §1
# [24] = target: Gal(b1-3)[Fuc(a1-4)]GlcNAc(b1-2)Man(a1-3)[Gal(b1-3)[Fuc(a1-4)]GlcNAc(b1-2)Man(a1-6)]Man(b1-4)GlcNAc(b1-4)[Fuc(a1-6)]GlcNAc
# Outline: as §1
# [25] = target: Gal(b1-4)GalNAc(b1-3)[Fuc(a1-2)]Gal(b1-4)GlcNAc
# Outline: as §1
binder,measurement,setting,value
PX14343I-pdi-501-30-501 (Parabacteroides distasonis) (protein) SDQYSTETFWKTKEHASAGIMGCYNALKLWRSLHTMEFDMLTANAMPYNEANGTQAIGKGEHLSTTALIGSLWKNCYVGIGRTNTFIANVGGVDMDESEKAKMVGEAKFLRAFYYLSLVDKFGGVPLIIDAPNADEQAELPRNSKEEVVNQIVKDLEEAAAVLPDTYASSDLGRATKGAALALKARTLLYNSRWAEAAQAAKQVMESGVYQLFNDYRHFFSEDNKYNCEVIFDIEAKLPEYPTDYDQNIWRLNRPAPLKELVDTYLCVDGKTIEESPLYDPTRPYENRDPRLLKSIVCIGYPYLGKTITKEDVATTGFGVKKYTSYEDDVTIPLVERSAFNFILIRYAEVLLTYAEAQNEASGPDQSVYDAINQLRRRPDINMPEVPKGLTKDQMREVIRRERRIELTFEGLYYSDILRWKTAEKENNGMMHNYEGIEVVKRSFNPKRDYLWPIPYNQTVLNPNLEQNPNWD,glycan array binding signal (z-score),[1],-0.249
same,glycan array binding signal (z-score),[2],1.95
same,glycan array binding signal (z-score),[3],-0.005
same,glycan array binding signal (z-score),[4],-1.15
same,glycan array binding signal (z-score),[5],1.69
same,glycan array binding signal (z-score),[6],-1.54
same,glycan array binding signal (z-score),[7],2.6
same,glycan array binding signal (z-score),[8],0.082
same,glycan array binding signal (z-score),[9],-0.008
same,glycan array binding signal (z-score),[10],0.362
same,glycan array binding signal (z-score),[11],-0.205
same,glycan array binding signal (z-score),[12],-0.237
same,glycan array binding signal (z-score),[13],0.35
same,glycan array binding signal (z-score),[14],-0.707
same,glycan array binding signal (z-score),[15],-0.33
same,glycan array binding signal (z-score),[16],2.67
same,glycan array binding signal (z-score),[17],-0.408
same,glycan array binding signal (z-score),[18],-0.375
same,glycan array binding signal (z-score),[19],-0.713
same,glycan array binding signal (z-score),[20],0.623
same,glycan array binding signal (z-score),[21],1.55
same,glycan array binding signal (z-score),[22],0.741
same,glycan array binding signal (z-score),[23],0.532
same,glycan array binding signal (z-score),[24],1.6
same,glycan array binding signal (z-score),[25],-0.377
